{
  "source": "paper PMC10726135",
  "about": "“HNF4α isoforms regulate the circadian balance between carbohydrate and lipid metabolism in the liver”",
  "note": "In all, about 18,000 sequences were measured (“log2 normalized intensity”: median about 0.36, highest 2% from about 7.3 on). For the sample, the highest values were picked, then their nearest neighbours and some sequences at random.",
  "data": [
    {"molecular_target": "T1, HNF4alpha8 (COS-7 nuclear extract) (Homo sapiens, UniProt P41235-5 1-452)", "T1 sequence": "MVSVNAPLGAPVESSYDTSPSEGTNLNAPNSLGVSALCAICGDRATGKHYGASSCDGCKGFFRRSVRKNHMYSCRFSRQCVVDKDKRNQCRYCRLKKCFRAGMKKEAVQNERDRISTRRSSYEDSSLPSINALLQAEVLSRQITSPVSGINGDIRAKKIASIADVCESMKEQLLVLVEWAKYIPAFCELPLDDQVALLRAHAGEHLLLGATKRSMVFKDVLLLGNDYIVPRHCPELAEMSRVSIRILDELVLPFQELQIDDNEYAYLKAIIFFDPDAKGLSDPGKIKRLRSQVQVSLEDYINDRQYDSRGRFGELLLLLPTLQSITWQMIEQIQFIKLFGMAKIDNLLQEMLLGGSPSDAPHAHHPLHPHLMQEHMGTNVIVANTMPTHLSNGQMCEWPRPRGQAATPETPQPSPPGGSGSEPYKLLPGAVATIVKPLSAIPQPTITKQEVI", "experiment": "protein-binding microarray; COS-7 nuclear extract on double-stranded Agilent 4x180k PBM; binding buffer, salt, pH and temperature not given in the material; high values mean tight binding", "conditions": "chain copies: 2; label: 3' end of strand 1 on the slide; dsDNA, one strand shown", "method_in_brief": "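Double-stranded oligonucleotides of ~60 nt, representing ~44,000 test sequences in quadruplicate, made up a custom Agilent SurePrint G3 4x180k array. Nuclear extracts from COS-7 cells transiently transfected by CaPO4 with a human HNF4α isoform expression vector were applied, and bound HNF4α was imaged at 2-µm resolution on an Agilent G2565CA scanner. Binding signal refers to the background-corrected, normalized gProcessedSignal output of Agilent software.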", "units": {"binding signal": "log2 normalized intensity"}, "values": [
      {"sequence": "AGTCTAACTTTGGACTTTTATGTTAAGATCGCCTAGGGAGATTAGAGTATCGGTCGA", "binding signal": 2.93},
      {"sequence": "CCTCCATTAACTAACCTTTGAACCAGATGGGCCTAGGGAGATTAGAGTATCGGTCGA", "binding signal": 5.69},
      {"sequence": "CTGAACTTTAAACTGGTGTGTCTTGCCTTTGCCTAGGGAGATTAGAGTATCGGTCGA", "binding signal": 2.42},
      {"sequence": "TTTGCCAAAGCATAGCAAGAGTGACCTTTGGCCTAGGGAGATTAGAGTATCGGTCGA", "binding signal": 7.18},
      {"sequence": "CCGCAGCGCTGGTGGCTGCAAGGTTTGTGTGCCTAGGGAGATTAGAGTATCGGTCGA", "binding signal": 0.472},
      {"sequence": "AGTCACACACACCTGTGTCCCCCAGGTCCAGCCTAGGGAGATTAGAGTATCGGTCGA", "binding signal": 3.56},
      {"sequence": "TTTGAAGGTTAAAGTCCATTTTTGAGGACCGCCTAGGGAGATTAGAGTATCGGTCGA", "binding signal": 6.47},
      {"sequence": "TTCTCTCTTGGACTCTTGGACTCCCTGAAGGCCTAGGGAGATTAGAGTATCGGTCGA", "binding signal": 5.73},
      {"sequence": "GGATATTTGATCAAAGGTCAGCTCTCCTTTGCCTAGGGAGATTAGAGTATCGGTCGA", "binding signal": 5.11},
      {"sequence": "CGACCTTTGCTCCCGACTCTGAGGCTCCATGCCTAGGGAGATTAGAGTATCGGTCGA", "binding signal": 5.96},
      {"sequence": "CTGATTTAGCTATTTGACCTTCGGCCTCAAGCCTAGGGAGATTAGAGTATCGGTCGA", "binding signal": 8.73},
      {"sequence": "AAAATATGGACTTTGGAATTAAGAAAAGCTGCCTAGGGAGATTAGAGTATCGGTCGA", "binding signal": 5.77},
      {"sequence": "CTTTGTTTACTTAACCTTTGATCATATGCAGCCTAGGGAGATTAGAGTATCGGTCGA", "binding signal": 5.75},
      {"sequence": "ATATAAAAACTAACCATACTGAGTGTTGGTGCCTAGGGAGATTAGAGTATCGGTCGA", "binding signal": -0.252},
      {"sequence": "ACTGCCATTGATAATTCAGTTTCATTGCACGCCTAGGGAGATTAGAGTATCGGTCGA", "binding signal": -0.131},
      {"sequence": "GGCTGATGACCTTTGACTGAGATGGGAGCAGCCTAGGGAGATTAGAGTATCGGTCGA", "binding signal": 4.58},
      {"sequence": "TTGCACTGTGCTTTGTTTACTTAACCTTTGGCCTAGGGAGATTAGAGTATCGGTCGA", "binding signal": 4.5},
      {"sequence": "ATGCTAAAGTCTACATTCTAGATGACCCCTGCCTAGGGAGATTAGAGTATCGGTCGA", "binding signal": 6.17},
      {"sequence": "CCTCTTTGAGTCTGGTGTTCTCTTGGCCAAGCCTAGGGAGATTAGAGTATCGGTCGA", "binding signal": 1.63},
      {"sequence": "TGGTACTATGACCTTTCACCTTTTAGCTTGGCCTAGGGAGATTAGAGTATCGGTCGA", "binding signal": 6.25},
      {"sequence": "TGTGCTAGATACTGGAGATATGTTGCTGGAGCCTAGGGAGATTAGAGTATCGGTCGA", "binding signal": 0.67},
      {"sequence": "AACTTTTCCATGTCCAAAGGTCTTCATGAGGCCTAGGGAGATTAGAGTATCGGTCGA", "binding signal": 4.33},
      {"sequence": "TGCCTTTGATCAGGGACCTTTGTTCCTTTAGCCTAGGGAGATTAGAGTATCGGTCGA", "binding signal": 5},
      {"sequence": "ATGGAGCTGGAGGGCAAAGGTCAGAGGCTGGCCTAGGGAGATTAGAGTATCGGTCGA", "binding signal": 6.88},
      {"sequence": "CTCATGTGGTCCTAAGACTGACCTTTGATCGCCTAGGGAGATTAGAGTATCGGTCGA", "binding signal": 10.6},
      {"sequence": "TTATCTTACATGCCTTATCTGGTTCAAAGGGCCTAGGGAGATTAGAGTATCGGTCGA", "binding signal": 3.33},
      {"sequence": "GCCACCCATCAGTGGACTTTGACCTTGTTTGCCTAGGGAGATTAGAGTATCGGTCGA", "binding signal": 10.8},
      {"sequence": "TTGGAGAATGCCTTTTGTGTAGGAGTACACGCCTAGGGAGATTAGAGTATCGGTCGA", "binding signal": 1.46},
      {"sequence": "GTGCTCCCTCCCCCTGCATGAACCTTTGCTGCCTAGGGAGATTAGAGTATCGGTCGA", "binding signal": 3.72},
      {"sequence": "CTCAAAGTCTAACCCAACTAAGAACACAGTGCCTAGGGAGATTAGAGTATCGGTCGA", "binding signal": 1.24},
      {"sequence": "TCCGCTTGCCTGAGGGTCATGACTAAAGCAGCCTAGGGAGATTAGAGTATCGGTCGA", "binding signal": 1.13},
      {"sequence": "AAACTTCCACTAACTTGAGTGTGCACCCTGGCCTAGGGAGATTAGAGTATCGGTCGA", "binding signal": 1.93},
      {"sequence": "AACCTCCTTTGAGATAGCTATGATTATCCTGCCTAGGGAGATTAGAGTATCGGTCGA", "binding signal": -0.867},
      {"sequence": "AAAGCCATCAGCACTGGTTCAAAGTGTAGCGCCTAGGGAGATTAGAGTATCGGTCGA", "binding signal": 1.25},
      {"sequence": "GTCCCTGGCCCCGGGGCGGGGGCGGGCTGGGCCTAGGGAGATTAGAGTATCGGTCGA", "binding signal": -0.21},
      {"sequence": "CCAAAGTCCAAAGTCCAGTCTTATCTGAGAGCCTAGGGAGATTAGAGTATCGGTCGA", "binding signal": 7.93},
      {"sequence": "CGGTCAGCTGCTTGACTTAGTACATGGCCTGCCTAGGGAGATTAGAGTATCGGTCGA", "binding signal": 0.903},
      {"sequence": "AGCAATCATATATGCATTTGTCTCAGGTGGGCCTAGGGAGATTAGAGTATCGGTCGA", "binding signal": 1.26},
      {"sequence": "GCCTCTTTATCTCCTCCCCTTGAGACTTTAGCCTAGGGAGATTAGAGTATCGGTCGA", "binding signal": 2.97},
      {"sequence": "AATGCCCAGGATTCCTTTTTCACTGCTCACGCCTAGGGAGATTAGAGTATCGGTCGA", "binding signal": -0.85},
      {"sequence": "CTGCCTTTCCCAGATGGATTGATAGACTTAGCCTAGGGAGATTAGAGTATCGGTCGA", "binding signal": 0.78},
      {"sequence": "TTCCACTGACTTGCAACCTTTGCCCTGTTGGCCTAGGGAGATTAGAGTATCGGTCGA", "binding signal": 7.2}
    ]}
  ]
}
